Reference: paper PMC7862700, “An all-to-all approach to the identification of sequence-specific readers for epigenetic DNA modifications on cytosine”

What was measured:
Assay in all cases: DAPPL (digital affinity profiling via proximity ligation, sequencing); 10 mM Tris-HCl pH 7.5, 50 mM NaCl, 1 mM DTT, 4% glycerol, room temperature, 30 min; GST-TFs on glutathione beads, 16-mer random dsDNA library, 0.1% formaldehyde crosslink after washing; high values mean tight binding
Conditions in all cases: protein: recombinant; tags: N-terminal GST; dsDNA, one strand shown
ERF = target: T1, ERF (Homo sapiens, UniProt P50548 1-548)
T1 sequence: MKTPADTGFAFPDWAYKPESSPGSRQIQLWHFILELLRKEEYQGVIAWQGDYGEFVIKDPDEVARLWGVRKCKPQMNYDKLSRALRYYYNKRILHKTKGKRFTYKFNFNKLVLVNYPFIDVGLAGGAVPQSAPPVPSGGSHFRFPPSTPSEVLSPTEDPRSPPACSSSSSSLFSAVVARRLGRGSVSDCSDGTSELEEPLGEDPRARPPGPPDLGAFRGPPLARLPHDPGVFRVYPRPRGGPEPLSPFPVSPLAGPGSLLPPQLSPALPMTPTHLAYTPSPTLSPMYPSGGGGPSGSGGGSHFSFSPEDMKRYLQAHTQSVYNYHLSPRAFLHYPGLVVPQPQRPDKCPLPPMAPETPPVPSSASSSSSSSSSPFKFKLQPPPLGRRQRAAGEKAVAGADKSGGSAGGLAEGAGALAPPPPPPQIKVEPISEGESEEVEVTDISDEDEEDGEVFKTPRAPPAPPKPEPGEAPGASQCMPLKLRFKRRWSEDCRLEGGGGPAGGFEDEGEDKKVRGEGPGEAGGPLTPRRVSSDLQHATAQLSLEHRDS
How it was run: (§1)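 Pools of DNA-barcoded human transcription factors, expressed in yeast as GST fusions on glutathione beads and combined with a tag-only sample, were incubated with 200 nmole of a 16-mer random double-stranded DNA library. Incubation took 30 min at room temperature in Tris/NaCl/DTT/glycerol buffer and was followed by washing, 0.1% formaldehyde crosslinking, proximity ligation (BsaI/T4 ligase, 1 h, 37 °C), PCR amplification and sequencing on an Illumina NextSeq500. Binding signal is the ratio of a hexamer's read frequency for a factor to its frequency for the tag-only sample.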

ETV3L = target: T2, ETV3L (Homo sapiens, UniProt Q6ZN32 1-361)
T2 sequence: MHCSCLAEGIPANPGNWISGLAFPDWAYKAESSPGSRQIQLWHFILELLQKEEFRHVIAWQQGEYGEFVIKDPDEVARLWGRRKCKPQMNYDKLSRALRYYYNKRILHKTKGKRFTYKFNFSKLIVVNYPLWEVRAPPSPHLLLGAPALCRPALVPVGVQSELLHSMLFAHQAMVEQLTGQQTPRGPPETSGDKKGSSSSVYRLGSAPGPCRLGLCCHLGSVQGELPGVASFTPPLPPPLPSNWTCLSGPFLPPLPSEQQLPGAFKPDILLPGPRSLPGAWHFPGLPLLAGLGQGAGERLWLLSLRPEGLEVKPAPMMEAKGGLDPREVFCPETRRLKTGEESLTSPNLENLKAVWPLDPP
How it was run: as §1

ETS2 = target: T3, ETS2 (Homo sapiens, UniProt P15036 1-469)
T3 sequence: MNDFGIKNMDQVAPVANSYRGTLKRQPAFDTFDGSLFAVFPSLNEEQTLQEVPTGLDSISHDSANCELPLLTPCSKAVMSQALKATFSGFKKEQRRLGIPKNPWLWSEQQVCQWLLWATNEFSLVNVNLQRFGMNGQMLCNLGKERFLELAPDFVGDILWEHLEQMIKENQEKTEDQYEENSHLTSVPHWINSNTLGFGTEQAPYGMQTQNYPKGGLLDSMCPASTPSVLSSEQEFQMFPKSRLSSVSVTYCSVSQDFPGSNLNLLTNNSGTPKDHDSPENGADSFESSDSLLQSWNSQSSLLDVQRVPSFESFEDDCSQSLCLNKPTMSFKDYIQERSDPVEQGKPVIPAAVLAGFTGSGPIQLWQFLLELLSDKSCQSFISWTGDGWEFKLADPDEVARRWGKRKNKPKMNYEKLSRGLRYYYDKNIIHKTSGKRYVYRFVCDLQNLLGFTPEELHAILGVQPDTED
How it was run: as §1

SPDEF = target: T4, SPDEF (Homo sapiens, UniProt O95238 1-335)
T4 sequence: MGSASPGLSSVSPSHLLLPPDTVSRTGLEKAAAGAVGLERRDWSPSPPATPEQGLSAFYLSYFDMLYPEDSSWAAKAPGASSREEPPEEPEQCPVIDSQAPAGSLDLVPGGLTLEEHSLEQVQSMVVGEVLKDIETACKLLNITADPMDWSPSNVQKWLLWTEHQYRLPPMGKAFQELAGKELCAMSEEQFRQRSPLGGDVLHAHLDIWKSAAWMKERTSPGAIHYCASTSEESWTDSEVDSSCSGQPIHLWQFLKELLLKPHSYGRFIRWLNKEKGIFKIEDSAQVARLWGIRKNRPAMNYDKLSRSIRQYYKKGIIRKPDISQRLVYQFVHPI
How it was run: as §1

ETV7 = target: T5, ETV7 (Homo sapiens, UniProt Q9Y603 1-341)
T5 sequence: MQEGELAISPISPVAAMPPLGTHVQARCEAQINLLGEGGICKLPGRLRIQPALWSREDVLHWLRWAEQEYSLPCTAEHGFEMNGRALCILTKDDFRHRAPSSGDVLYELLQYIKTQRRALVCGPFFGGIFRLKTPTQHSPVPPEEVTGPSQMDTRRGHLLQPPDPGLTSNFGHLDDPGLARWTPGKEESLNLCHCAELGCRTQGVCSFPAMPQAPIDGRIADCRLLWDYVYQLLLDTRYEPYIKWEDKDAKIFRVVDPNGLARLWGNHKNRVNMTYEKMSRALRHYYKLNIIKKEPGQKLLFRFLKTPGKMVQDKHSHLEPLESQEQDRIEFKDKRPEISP
How it was run: as §1

ELF5 = target: T6, ELF5 (Homo sapiens, UniProt Q9UKW6-2 1-255)
T6 sequence: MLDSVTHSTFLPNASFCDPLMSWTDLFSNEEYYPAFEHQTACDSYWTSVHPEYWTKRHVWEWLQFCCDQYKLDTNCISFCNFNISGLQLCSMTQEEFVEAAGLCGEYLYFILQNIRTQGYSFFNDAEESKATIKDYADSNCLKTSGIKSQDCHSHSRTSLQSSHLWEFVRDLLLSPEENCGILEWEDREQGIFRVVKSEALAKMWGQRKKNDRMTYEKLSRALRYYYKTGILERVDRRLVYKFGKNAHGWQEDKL
How it was run: as §1

ETV3 = target: T7, ETV3 (Homo sapiens, UniProt P41162-2 1-143)
T7 sequence: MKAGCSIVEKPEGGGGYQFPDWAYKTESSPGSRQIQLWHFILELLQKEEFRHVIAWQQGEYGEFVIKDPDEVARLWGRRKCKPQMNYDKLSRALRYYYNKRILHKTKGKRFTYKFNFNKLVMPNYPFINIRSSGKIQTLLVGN
How it was run: as §1

ETV6 = ETV6 (Homo sapiens, UniProt P41212 1-452)
Sequence of ETV6 (P41212 whole entry): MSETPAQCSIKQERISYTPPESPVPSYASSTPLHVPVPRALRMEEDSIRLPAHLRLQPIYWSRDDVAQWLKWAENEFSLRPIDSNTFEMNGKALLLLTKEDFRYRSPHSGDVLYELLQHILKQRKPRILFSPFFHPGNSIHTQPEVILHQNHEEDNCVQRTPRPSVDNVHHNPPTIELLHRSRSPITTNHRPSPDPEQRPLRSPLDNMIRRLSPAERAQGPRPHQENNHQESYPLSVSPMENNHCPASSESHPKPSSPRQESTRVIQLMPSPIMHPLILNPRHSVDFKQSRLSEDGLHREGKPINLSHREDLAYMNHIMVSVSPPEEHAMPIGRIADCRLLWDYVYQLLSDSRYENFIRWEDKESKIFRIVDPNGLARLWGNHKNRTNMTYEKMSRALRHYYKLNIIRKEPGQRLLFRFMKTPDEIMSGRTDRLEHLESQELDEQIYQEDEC
How it was run: as §1

| Sequence | binding signal (ERF) | binding signal (ETV3L) | binding signal (ETS2) | binding signal (SPDEF) | binding signal (ETV7) | binding signal (ELF5) | binding signal (ETV3) | binding signal (ETV6) |
| --- | --- | --- | --- | --- | --- | --- | --- | --- |
| AATACA | 1.43 fold enrichment (6-mer frequency, TF over GST control) | 1.27 fold enrichment (6-mer frequency, TF over GST control) | 1.25 fold enrichment (6-mer frequency, TF over GST control) | 1.37 fold enrichment (6-mer frequency, TF over GST control) | 1.41 fold enrichment (6-mer frequency, TF over GST control) | 1.4 fold enrichment (6-mer frequency, TF over GST control) | 1.28 fold enrichment (6-mer frequency, TF over GST control) | 1.34 fold enrichment (6-mer frequency, TF over GST control) |
| AAAACA | 1.26 fold enrichment (6-mer frequency, TF over GST control) | 1.32 fold enrichment (6-mer frequency, TF over GST control) | 1.38 fold enrichment (6-mer frequency, TF over GST control) | 1.29 fold enrichment (6-mer frequency, TF over GST control) | 1.34 fold enrichment (6-mer frequency, TF over GST control) | 1.34 fold enrichment (6-mer frequency, TF over GST control) | 1.31 fold enrichment (6-mer frequency, TF over GST control) | 1.27 fold enrichment (6-mer frequency, TF over GST control) |
| CCCTAT | 1.22 fold enrichment (6-mer frequency, TF over GST control) | 1.44 fold enrichment (6-mer frequency, TF over GST control) | 1.34 fold enrichment (6-mer frequency, TF over GST control) | 1.31 fold enrichment (6-mer frequency, TF over GST control) | 1.3 fold enrichment (6-mer frequency, TF over GST control) | 1.43 fold enrichment (6-mer frequency, TF over GST control) | 1.34 fold enrichment (6-mer frequency, TF over GST control) | 1.28 fold enrichment (6-mer frequency, TF over GST control) |
| GATTCA | 1.06 fold enrichment (6-mer frequency, TF over GST control) | 1.19 fold enrichment (6-mer frequency, TF over GST control) | 1.18 fold enrichment (6-mer frequency, TF over GST control) | 1.12 fold enrichment (6-mer frequency, TF over GST control) | 1.09 fold enrichment (6-mer frequency, TF over GST control) | 1.05 fold enrichment (6-mer frequency, TF over GST control) | 1.2 fold enrichment (6-mer frequency, TF over GST control) | 1.13 fold enrichment (6-mer frequency, TF over GST control) |
| CATCTC | 1.25 fold enrichment (6-mer frequency, TF over GST control) | 1.32 fold enrichment (6-mer frequency, TF over GST control) | 1.36 fold enrichment (6-mer frequency, TF over GST control) | 1.24 fold enrichment (6-mer frequency, TF over GST control) | 1.15 fold enrichment (6-mer frequency, TF over GST control) | 1.22 fold enrichment (6-mer frequency, TF over GST control) | 1.29 fold enrichment (6-mer frequency, TF over GST control) | 1.26 fold enrichment (6-mer frequency, TF over GST control) |
| TTTCGT | 1.21 fold enrichment (6-mer frequency, TF over GST control) | 1.46 fold enrichment (6-mer frequency, TF over GST control) | 1.37 fold enrichment (6-mer frequency, TF over GST control) | 1.42 fold enrichment (6-mer frequency, TF over GST control) | 1.34 fold enrichment (6-mer frequency, TF over GST control) | 1.33 fold enrichment (6-mer frequency, TF over GST control) | 1.4 fold enrichment (6-mer frequency, TF over GST control) | 1.35 fold enrichment (6-mer frequency, TF over GST control) |
| ACTTCC | 7.03 fold enrichment (6-mer frequency, TF over GST control) | 7.94 fold enrichment (6-mer frequency, TF over GST control) | 8.81 fold enrichment (6-mer frequency, TF over GST control) | 8.64 fold enrichment (6-mer frequency, TF over GST control) | 7.8 fold enrichment (6-mer frequency, TF over GST control) | 12.5 fold enrichment (6-mer frequency, TF over GST control) | 9.02 fold enrichment (6-mer frequency, TF over GST control) | 10.9 fold enrichment (6-mer frequency, TF over GST control) |
| ACTTAT | 1.39 fold enrichment (6-mer frequency, TF over GST control) | 1.34 fold enrichment (6-mer frequency, TF over GST control) | 1.36 fold enrichment (6-mer frequency, TF over GST control) | 1.4 fold enrichment (6-mer frequency, TF over GST control) | 1.21 fold enrichment (6-mer frequency, TF over GST control) | 1.38 fold enrichment (6-mer frequency, TF over GST control) | 1.35 fold enrichment (6-mer frequency, TF over GST control) | 1.27 fold enrichment (6-mer frequency, TF over GST control) |
| CCTTCT | 1.5 fold enrichment (6-mer frequency, TF over GST control) | 1.62 fold enrichment (6-mer frequency, TF over GST control) | 1.53 fold enrichment (6-mer frequency, TF over GST control) | 1.84 fold enrichment (6-mer frequency, TF over GST control) | 1.45 fold enrichment (6-mer frequency, TF over GST control) | 1.86 fold enrichment (6-mer frequency, TF over GST control) | 1.44 fold enrichment (6-mer frequency, TF over GST control) | 1.58 fold enrichment (6-mer frequency, TF over GST control) |
